Screens (PubChem)
MRP-1 activ = MRP-1 activation. H69AR cells + doxorubicin, viability rescue, CellTiter-Glo. viability increase, % at 10 µM. actives 0.61% (n = 140,000). AID 799;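 active = viability gain under doxorubicin at or above a set limit, the compound median plus 3 SD, cut at about 4.7% in these data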;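 also: MRP-1 overexpressing cells given doxorubicin 25 µM after compound pretreatment; 18-22 h compound pretreatment then 72 h with doxorubicin before readout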
Mac1 fbg enh = increases human CD11b/CD18 adhesion to fibrinogen | K562 CD11b/CD18 adhesion to fibrinogen, ATPlite luminescence | P05107+P11215 | actives 0.07% (n = 93,000) | AID 1499 | activation, % at 10 µM;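 active = 10 µM primary screen giving 50% or more activity, confirmed by 40% or more on retest at that dose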
Target sequence (P05107 whole entry, looked up, other chains not shown): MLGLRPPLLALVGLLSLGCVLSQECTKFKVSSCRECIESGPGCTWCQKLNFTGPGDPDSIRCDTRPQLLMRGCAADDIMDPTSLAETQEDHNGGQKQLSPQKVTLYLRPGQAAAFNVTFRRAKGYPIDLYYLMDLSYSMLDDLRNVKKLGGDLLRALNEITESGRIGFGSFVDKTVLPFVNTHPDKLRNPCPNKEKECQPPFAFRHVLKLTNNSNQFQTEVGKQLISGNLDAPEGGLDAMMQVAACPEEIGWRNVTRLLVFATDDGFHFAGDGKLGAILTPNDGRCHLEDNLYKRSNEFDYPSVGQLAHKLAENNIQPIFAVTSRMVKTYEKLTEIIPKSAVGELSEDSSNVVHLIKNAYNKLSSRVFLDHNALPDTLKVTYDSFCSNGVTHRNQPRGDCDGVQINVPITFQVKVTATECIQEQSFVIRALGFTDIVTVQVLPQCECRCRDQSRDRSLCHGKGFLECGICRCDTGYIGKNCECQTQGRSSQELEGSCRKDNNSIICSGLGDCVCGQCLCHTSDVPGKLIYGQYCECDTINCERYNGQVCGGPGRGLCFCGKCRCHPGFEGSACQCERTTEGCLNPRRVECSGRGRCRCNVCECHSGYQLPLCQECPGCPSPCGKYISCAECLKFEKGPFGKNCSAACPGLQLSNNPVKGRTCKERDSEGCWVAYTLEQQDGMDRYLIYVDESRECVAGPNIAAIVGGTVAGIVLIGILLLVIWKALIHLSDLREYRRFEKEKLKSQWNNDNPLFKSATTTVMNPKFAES
MRP resist rev = reverses drug resistance mediated by MRP; actives 0.04% (n = 85,000); differential viability (reversal), % at 10 µM; H69AR cells + 2 uM doxorubicin, CellTiter-Glo, 72 h;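 active = viability drop by adding the cancer drug above about 55%, with treated viability meeting a 40% cutoff, limit read from the data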;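 also: larger differential means the compound sensitizes cells more to doxorubicin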
CD11b adhes inh = blocks human CD11b/CD18 adhesion to fibrinogen; K562 CD11b/CD18 adhesion to fibrinogen, ATPlite luminescence; Mn2+ added to activate the integrin; inhibition, % at 10 µM; actives 0.54% (n = 93,000); AID 1497;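 active = primary inhibition of 50% or more at 10 µM, then 40% or more on retest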
Cav32 inh = blocks human Cav3.2 T-type calcium channel | actives 4% (n = 100,000) | AID 449739 | B-score at 10 µM | O95180 | Cav3.2-expressing cells, Fluo-4 calcium fluorescence FDSS; active compounds read low;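 active = single-dose well whose peak fluorescence ratio is a statistical outlier from its plate by either plate-standardised score or position-corrected B-score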
Pyk2 oligo antag = antagonists of human Pyk2 oligomerization | Q14289 | Q293 cells, Pyk2 FERM NanoBiT luminescence; active compounds read low | z-score (the deposit names both 25 µM and 10 µM) | actives 0.83% (n = 99,000);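 active = Z-score of -3 or lower, scaled per plate to the spread of control and sample wells; inactive = z-score above -3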;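 also: negative z-score means lost luminescence so less FERM oligomerization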
Of the large screens only hits and unclear results are named; the others gave an inactive call. Sampled rows, rich in hits. Any-hit rate of the full collection: about 4.1%.

CC(=O)Nc1ccc(NC(=O)CSc2nnc(-c3ccco3)n2Cc2ccco2)cc1	none
CCOC(=O)CSc1nnc(Cc2ccccc2)n1-c1cccc(Cl)c1	none
O=C(CSc1nnc(-c2cccnc2)o1)Nc1ccccn1	none
COc1ccccc1N1CCN(C(=O)c2ccccc2Oc2ccccc2)CC1	Cav32 inh -4.7
COc1cccc(-c2nc(-c3ccc4c(c3)-c3ccccc3S4(=O)=O)c(-c3ccccc3)[nH]2)c1OC	none (no result: Mac1 fbg enh, CD11b adhes inh)
CCCn1c(C)cc(C(=O)CN2C(=O)c3ccccc3C2=O)c1C	none (no result: MRP-1 activ, Mac1 fbg enh, CD11b adhes inh, Cav32 inh, Pyk2 oligo antag)
CC(C)(C)c1ccc(CN(Cc2ccccc2)C(c2ccccn2)c2nnnn2C(C)(C)C)cc1 (stereo unspecified)	none
COc1cc(CNCC(C)C)c(Br)cc1OCC(=O)NCc1ccccc1	none (no result: Mac1 fbg enh, CD11b adhes inh)
CN(CCOc1ccc(-c2ccn(S(=O)(=O)c3ccc(Cl)cc3)n2)cc1)c1ccccn1	Cav32 inh -4.67 (no result: Mac1 fbg enh, MRP resist rev, CD11b adhes inh)
CCOC(=O)c1cccc(Nc2ncnc3ccc(C)cc23)c1	none
CCOC(=O)c1nnn(-c2nonc2N)c1CN(CC)CC	none
CC12CC(NC(=O)N1c1cccc(C(=O)NCc3ccc4c(c3)OCO4)c1)c1cc(Cl)ccc1O2 (stereo unspecified)	Cav32 inh -3.7
COC(=O)c1[nH]c2ccc(C)cc2c1NC(=O)c1ccccc1[N+](=O)[O-]	none (no result: Mac1 fbg enh, MRP resist rev, CD11b adhes inh, Cav32 inh, Pyk2 oligo antag)
CC(C)C(=O)Nc1cccc(NC(=S)NC(=O)c2ccc([N+](=O)[O-])cc2)c1	Cav32 inh -4 (no result: MRP resist rev)
O=C(CN1CCN(S(=O)(=O)c2ccc(Cl)cc2)CC1)Nc1ccc2c(c1)OCO2	none (no result: Mac1 fbg enh, CD11b adhes inh)
CCOC(=O)C1=C(C)Nc2sc(C(=O)c3ccc(F)cc3)c(N)c2C1c1ccc(C(=O)OC)cc1 (stereo unspecified)	none (no result: Mac1 fbg enh, MRP resist rev, CD11b adhes inh, Cav32 inh)
CC(C)CCn1c(Oc2ccccc2Cl)nc2c1c(=O)n(C)c(=O)n2C	Cav32 inh -4.9
COc1cccc(-c2nc(CS(=O)(=O)CC(=O)NCCCN3CCc4ccccc4C3)c(C)o2)c1	Cav32 inh -5.75
CC(C)OC(=O)C(C(=O)C(F)(F)F)c1cc(NS(=O)(=O)c2ccc3ccccc3c2)c2ccccc2c1O (stereo unspecified)	none (no result: Mac1 fbg enh, MRP resist rev, CD11b adhes inh, Cav32 inh, Pyk2 oligo antag)
CCCC(C)NC(=O)Cc1ccccc1[N+](=O)[O-] (stereo unspecified)	none (no result: Mac1 fbg enh, MRP resist rev, CD11b adhes inh, Cav32 inh, Pyk2 oligo antag)
COc1ccc(OC)c(C(c2nnnn2C2CCCC2)N2CCc3ccccc3C2)c1 (stereo unspecified)	none (no result: Cav32 inh)
N#C/C(=N\Nc1ccc(S(=O)(=O)N2CCCCC2)cc1)C(N)=S	none (no result: Mac1 fbg enh, MRP resist rev, CD11b adhes inh, Cav32 inh, Pyk2 oligo antag)
CC(C)c1ccc(N(CC(=O)Nc2ccc(S(=O)(=O)N3CCOCC3)cc2)S(C)(=O)=O)cc1	Cav32 inh -7.9
COc1ccc(OC)c(NC(=O)CSCc2cnn(-c3ccccc3)c2-n2cccc2)c1	Cav32 inh -9.1 (no result: Mac1 fbg enh, CD11b adhes inh)
c1cncc(-c2nc(NCC3COc4ccccc4O3)c3ccccc3n2)c1 (stereo unspecified)	Pyk2 oligo antag -3.8 (no result: Cav32 inh)
COC(=O)C1C(=O)c2c([nH]c(C(=O)OCCOC(C)C)c2C)CC1C (stereo unspecified)	none (no result: Pyk2 oligo antag)
CC1(C)Cc2c(C#N)c(N3CCN(C(=O)c4ccccc4)CC3)nc(-c3ccco3)c2CS1	none (no result: Mac1 fbg enh, MRP resist rev, CD11b adhes inh)
CS(=O)(=O)N(CC(=O)N/N=C/c1cc([N+](=O)[O-])ccc1Cl)c1ccccc1	none (no result: MRP resist rev, Cav32 inh)
CS(=O)(=O)N(CC(=O)N1CCN(c2ccccc2)CC1)c1cc(C(F)(F)F)ccc1Cl	Cav32 inh -4.3
Cc1ccc(C(=O)Nc2ccccc2N2CCN(C(=O)C(C)C)CC2)cc1C	none (no result: MRP resist rev)
CCc1ccc2c(c1)C(=O)c1ccccc1C2=O	none (no result: Mac1 fbg enh, MRP resist rev, CD11b adhes inh, Cav32 inh, Pyk2 oligo antag)
CC(C)OC(=O)CSc1nnc(CNc2ccc(Cl)cc2)n1Cc1ccccc1	Cav32 inh -6.67 (no result: Mac1 fbg enh, CD11b adhes inh)
CN(C)C(=O)NCc1ccc(S(N)(=O)=O)cc1	none
Cc1c(C(=O)O)oc2ccc(S(=O)(=O)NCCC3=CCCCC3)cc12	none (no result: Mac1 fbg enh, CD11b adhes inh)
COC(=O)Nc1nc(-c2ccccc2)c(C(=O)c2ccccc2)s1	none (no result: MRP resist rev)
CC(=O)c1c(C)nc(-c2ccc(Cl)cc2Cl)n1O	none (no result: Mac1 fbg enh, CD11b adhes inh)
CCOC(=O)c1c(NC(=O)C2=C(C)NC(=S)NC2c2ccc(CC)cc2)sc(C)c1C (stereo unspecified)	none (no result: Mac1 fbg enh, MRP resist rev, CD11b adhes inh, Cav32 inh, Pyk2 oligo antag)
C=C(C)COc1ccc(-c2nc(N)ncc2Oc2ccccc2OCC)c(O)c1	Pyk2 oligo antag -4.5
CCn1nc(C)c(C2C(C#N)=C(N)OC3=C2C(=O)CCC3)c1C (stereo unspecified)	none (no result: Mac1 fbg enh, MRP resist rev, CD11b adhes inh, Cav32 inh, Pyk2 oligo antag)
N#Cc1c(NC(=O)CN2C(=O)c3ccccc3C2=O)oc(-c2ccccc2)c1-c1ccccc1	Cav32 inh -4 (no result: MRP-1 activ, Mac1 fbg enh, CD11b adhes inh)
CCCc1ccc(Oc2cn[nH]c2-c2ccc(O)c(C)c2O)cc1	CD11b adhes inh 101, Pyk2 oligo antag -3.5
C/C(=N/NC(=O)c1cccs1)c1ccc(N2CCOCC2)cc1	none (no result: Mac1 fbg enh, MRP resist rev, CD11b adhes inh, Cav32 inh, Pyk2 oligo antag)
Cc1ccccc1N(CC(=O)NCCSC1CCCCC1)S(=O)(=O)c1ccccc1	Cav32 inh -6 (no result: MRP resist rev)
O=C(CSCc1ccccc1)Nc1nccs1	none
COc1cc(-c2nc(-c3ccc4c(c3)-c3ccccc3S4(=O)=O)c(-c3ccccc3)[nH]2)cc(OC)c1OC	Pyk2 oligo antag -3
Fc1ccccc1CSc1nnc(-c2cnccn2)n1Cc1ccco1	none (no result: Mac1 fbg enh, CD11b adhes inh, Cav32 inh, Pyk2 oligo antag)
CC(NC(=O)Nc1cccc([N+](=O)[O-])c1)(C(F)(F)F)C(F)(F)F	Cav32 inh -4.85 (no result: MRP resist rev)
Cc1ccc(-c2nc3ccccn3c2NCc2ccc3c(c2)OCO3)cc1	Cav32 inh -4.4 (no result: Mac1 fbg enh, CD11b adhes inh)
Cc1[nH]nc2c1C1(C(=O)N(Cc3ccc(Cl)cc3)c3ccccc31)C(C#N)=C(N)O2 (stereo unspecified)	none
O=C(Nc1ncn[nH]1)c1ccc(Cl)c(S(=O)(=O)Nc2ccc(Cl)cc2)c1	MRP-1 activ 4.8 (no result: Mac1 fbg enh, MRP resist rev, CD11b adhes inh, Cav32 inh, Pyk2 oligo antag)
COc1ccccc1N1CCN(C(=O)c2cc(-c3ccc(C)cc3)on2)CC1	Cav32 inh -4.2
CCc1ccc(/C=C/C(=O)C2C(=O)c3ccccc3C2=O)cc1	CD11b adhes inh 95, Cav32 inh -3.8 (no result: MRP resist rev)
COc1cc(/C=C2/SC(=S)N(c3ccccc3)C2=O)ccc1Oc1nc(N2CCOCC2)nc(N2CCOCC2)n1	none (no result: MRP resist rev, Cav32 inh, Pyk2 oligo antag)
O=C(CSc1nc2ccccc2o1)Nc1nncs1	none (no result: MRP resist rev)
Cc1cc(/C=N\NC(=O)COc2cccc3cccnc23)c(C)n1-c1ccccc1	none (no result: Mac1 fbg enh, MRP resist rev, CD11b adhes inh, Cav32 inh, Pyk2 oligo antag)
CCCOC(=O)c1ccc(NS(=O)(=O)c2cccs2)cc1	Cav32 inh -4.98
CCOc1cccc(NC(=O)C2CC(=O)NC(=Nc3ccccc3)S2)c1 (stereo unspecified)	Cav32 inh -4.9
c1cnc2ccc(C(c3nnnn3C3CCCC3)N3CCN(c4nc5ccccc5s4)CC3)cc2c1 (stereo unspecified)	Cav32 inh -3.9
Cc1csc(NC(=O)c2cccc(Cn3nc(C)c(Br)c3C)c2)n1	Cav32 inh -3.7
COc1ccc(OC)c(NC(=O)CSc2nc3ccccc3c3nc4ccccc4n23)c1	none (no result: MRP resist rev, Cav32 inh, Pyk2 oligo antag)
COc1ccc(CC(=O)Nc2cccc(-c3nnc(-c4ccccc4)o3)c2)cc1OC	Pyk2 oligo antag -3.6
C/C(N)=C(/C#N)C(=O)CSc1nnc(-c2ccc(OC(F)F)cc2)o1	none
CCn1c(SC(C)C)nnc1-c1cc(-c2ccccc2)sc1N	Cav32 inh -3.7 (no result: Mac1 fbg enh, CD11b adhes inh)
CCOC(=O)Cc1cnc(NC(=O)Cn2nnc(-c3ccc(OCC)cc3)n2)s1	Cav32 inh -7.2
